Test results as given in the supplement of paper PMC10933113.
Structures can show the parent of a compound that is named as a salt. ± gives the uncertainty stated by the source.

The compounds below were run on THP-1 (assay: CD86 surface expression induction over DMSO control (% over DMSO); higher = stronger dendritic cell activation). Conditions: exposure time: 24 h.
Method: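 hCLAT-like CD54 and CD86 surface expression on THP1 cells after 24 h exposure at a single concentration (highest non-cytotoxic concentration, or 100-200 µM if not cytotoxic). Flow cytometry (iQue) was run on 5,000 live cells.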

SMILES | CD86 surface expression induction
Cc1ccc2c(c1[N+](=O)[O-])C(=O)c1ccccc1C2=O [2-Methyl-1-nitroanthraquinone] (10 µM) | 7.64 ± 3.5
N=C(N)NN=C(/C=C/c1ccc([N+](=O)[O-])o1)/C=C/c1ccc([N+](=O)[O-])o1 [Nitrovin] (10 µM) | 88.4 ± 21
Cc1ccc(O)c(-n2nc3ccccc3n2)c1 [2-(2H-Benzotriazol-2-yl)-4-methylphenol] (100 µM) | -18.9 ± 28
Cc1cccc(N(C)C(=S)Oc2ccc3c(c2)C2CCC3C2)c1 (stereo not given) [Tolciclate] (100 µM) | -1.12 ± 6
Clc1nc(C(Cl)(Cl)Cl)c(Cl)c(Cl)c1Cl [2,3,4,5-Tetrachloro-6-(trichloromethyl)pyridine] (10 µM) | -11.6 ± 6.2
O=C(O)c1cccnc1Nc1cccc(C(F)(F)F)c1 [Niflumic acid] (100 µM) | -3.19 ± 1.6
S=C(NC1CCCCC1)NC1CCCCC1 [N,N'-Dicyclohexylthiourea] (10 µM) | -17.9 ± 4.5
C#CCN(C)CCCOc1ccc(Cl)cc1Cl [Clorgyline hydrochloride] (100 µM) | -4.71 ± 3.7
C/C=C1\C(=O)C[C@H]2[C@@H]3CCC4=CC(=O)CC[C@]4(C)[C@H]3CC[C@]12C [Guggulsterone Z] (100 µM) | -9.87 ± 7.2
CN(C)c1ccc(C(=C2C=CC(=[N+](C)C)C=C2)c2ccccc2)cc1 [Malachite green oxalate*] (10 µM) | 195 ± 53
CO[C@@]12[C@H](COC(N)=O)C3=C(C(=O)C(C)=C(N)C3=O)N1C[C@@H]1N[C@@H]12 [Mitomycin C] (100 µM) | 60.5 ± 16
CC(C)CC(NC(=O)OCC1c2ccccc2-c2ccccc21)C(=O)O (stereo in doubt) [N-(9-Fluorenylmethoxycarbonyl)-L-leucine] (100 µM) | -11.4 ± 2.7
Cc1c2ccccc2c(C)c2c1ccc1ccccc12 [7,12-Dimethylbenzanthracene] (10 µM) | 47.5 ± 61
CC1=C(/C=C/C(C)=C/C=C/C(C)=C/C=O)C(C)(C)CCC1 [13-cis-Retinal (Vitamin A aldehyde)] (100 µM) | 64.3 ± 98
CC(=O)Oc1ccc(C(c2ccc(OC(C)=O)cc2)c2ccccn2)cc1 [Bisacodyl] (100 µM) | 26.6 ± 55
O=C(/C=C/C=C/c1ccc2c(c1)OCO2)N1CCCCC1 [Piperine] (100 µM) | -4.64 ± 6.3
CCCCCCCCCCCCCCCC[N+](C)(C)Cc1ccccc1 [Benzylhexadecyldimethylammonium chloride] (10 µM) | 57.5 ± 17
Nc1cc(-c2ccncc2)c[nH]c1=O [Amrinone] (100 µM) | -0.14 ± 4.2
CCCCNC(=S)NCCCC [N,N'-Dibutylthiourea] (10 µM) | -9.37 ± 9.2
CC(C)(C)c1cc(O)c(C(C)(C)C)cc1O [2,5-Di-tert-butylbenzene-1,4-diol] (100 µM) | 6.5 ± 4.4

SMILES | CD86 surface expression induction
COc1ccc(-c2cc(=S)ss2)cc1 [Anethole trithione] (100 µM) | -4.63 ± 2.6
CC(C)=CCC1C(=O)N(c2ccccc2)N(c2ccccc2)C1=O [Feprazone] (200 µM) | 71.8 ± 44
NC(=O)N/N=C/c1ccc([N+](=O)[O-])o1 [Nitrofurazone] (200 µM) | 5.94 ± 3.7
Cc1ccc(N)cc1O [5-Amino-2-methylphenol] (200 µM) | -0.96 ± 6.3
CCN(CC)c1ccc(C(=O)c2ccccc2C(=O)O)c(O)c1 [2-[4-(Diethylamino)-2-hydroxybenzoyl]benzoic acid] (10 µM) | -12.1 ± 11
Cc1cc(C2(c3cc(C)c(O)cc3C)OS(=O)(=O)c3ccccc32)c(C)cc1O [p-Xylenol blue] (200 µM) | 2.3 ± 1.9
CCCCOCCOCCOCCO [2-[2-(2-Butoxyethoxy)ethoxy]ethanol] (115 µM) | 12.7 ± 12
C=CCOC(=O)/C=C\C(=O)OCC=C [Diprop-2-en-1-yl (2Z)-but-2-enedioate] (203 µM) | 29.9 ± 1.4
COP(=O)(O)OP(=O)(O)OC [Dimethyl dihydrogen diphosphate] (200 µM) | -3.42 ± 3.5
c1ccc(CCNc2nc(-c3ccccc3)cs2)cc1 [Fanetizole] (200 µM) | -6.54 ± 1.4
CCCCCCCCCCCCOCCO [2-(Dodecyloxy)ethanol] (200 µM) | 57 ± 59
O=C(O)Cc1cc(I)c(Oc2cc(I)c(O)c(I)c2)c(I)c1 [Tetrac] (100 µM) | 12.3 ± 2
CCCCc1ccc2[nH]c(NC(=O)OC)nc2c1 [Parbendazole*] (200 µM) | 65.8 ± 110
c1ccc(-c2ccccn2)nc1 [2,2'-Dipyridyl] (200 µM) | 0.3 ± 28
CCCCCCCCCCC=CC1CC(=O)OC1=O (stereo not given) [3-(Dodecenyl)dihydro-2,5-furandione] (200 µM) | -8.58 ± 3
O=C(O)Cn1c(C(=O)Nc2nc(-c3ccccc3Cl)cs2)cc2ccccc21 [Lintitript] (100 µM) | -2.3 ± 0.27
CC(C)=CCOc1ccc(/C=C/C(=O)c2ccc(OCC=C(C)C)cc2OCC(=O)O)cc1 [Sofalcone] (100 µM) | -6.95 ± 7.2
COC(=O)CCCCCCCC(=O)OC [Dimethyl nonanedioate] (200 µM) | -0.54 ± 1.9
CC(C)(C)c1cc(O)ccc1O [tert-Butylhydroquinone] (100 µM) | 66.8 ± 57
O=C1Nc2ccccc2C1(c1ccc(O)cc1)c1ccc(O)cc1 [Oxyphenisatin] (100 µM) | 3.8 ± 8.1
